Assay results from PubChem BioAssay (NCATS).
Results filed as inconclusive are left out. The source made the active and inactive calls. Unless noted, calls follow the shape of the dose curve; as a rule, active = well fitted curve in the direction sought with a large enough effect; inconclusive = small, poorly fitted or top-dose-only effect, or another doubt; inactive = no such curve, though single readings can be large; an effect the other way counts as inactive or inconclusive.

Tests used:
[1] = biological target: Cytochrome P450 1A2 (Homo sapiens) (UniProt P05177); test: p450-cyp1a2 (AID 410; calls by dose curve; also: potency is read from the fitted curve at half-maximal effect)
In short: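 O-Demethylation of luciferin 6' methyl ether by human CYP1A2 is monitored as luciferase luminescence. Substrate sits at Km (100uM); enzyme is 20nM. Values are scaled to 57 uM furafylline as maximal inhibition.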

[2] = NFAT Signaling Pathway (AID 444; active = well fitted curve in either direction with a large enough effect, not every such curve was filed as active;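 also: carbachol stimulus at about its EC50 of 1 µM final; % is scaled to controls: 0 for no effect and ±100 for the full control effect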); conditions: Jurkat NFAT-bla M1, carbachol, beta-lactamase ratio, 5 h; at 38 µM (top of the series)
In short: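 Jurkat cells with NFAT-driven β-lactamase reporter and co-expressed M1 receptor, stimulated with carbachol (final 1 uM, ~EC50), compound titration, 5 h at 37 °C. CCF4 loaded 1 h at RT; 460/530 nm ratio gave %activity and AC50.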

[3] = Stat Signaling Pathway (AID 446; active = well fitted curve in either direction with a large enough effect, not every such curve was filed as active;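 also: ME-180 cervical cancer cells given 40 pM IL-6 alongside compound; SIE-controlled beta-lactamase reporter measured as 460/530 nm FRET emission ratio; % is scaled to controls: 0 for no effect and ±100 for the full control effect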); conditions: ME-180 (cervical carcinoma) SIE beta-lactamase reporter, IL-6 stimulated, 5 h; at 38 µM (top of the series)
In short: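 Emission at 460 and 530 nm (excitation 405 nm) reports SIE-controlled beta-lactamase in ME-180 cells. Cells received compound with 40 pM IL-6 for 5 hrs at 37 C; data scaled between 300 pM IL-6 and 125 nM JAK-inhibitor controls.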

[4] = biological target: Glucocorticoid receptor (Homo sapiens) (UniProt P04150); test: GR-GFP Redistribution (AID 450;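 active = compounds whose dose series gives a full or clear partial fitted curve of increased nuclear translocation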; also: potency is read from the fitted curve at half-maximal effect); conditions: U2OS GR-GFP nuclear translocation, laser cytometry, 2 h
[5] = biological target: Glucocorticoid receptor (Homo sapiens) (UniProt P04150); test: GR-EFC Redistribution (AID 451; calls by dose curve; also: potency is read from the fitted curve at half-maximal effect); conditions: CHO-K1 GR-EFC translocation, beta-gal luminescence, 2 h
In short: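 CHO-K1 cells expressing nuclear EA and GR-ED fragments of b-gal; compounds titrated up to 46 uM final, 2 h at 37 C. GR nuclear translocation read as complemented b-gal luminescence after 1 h RT detection.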

[6] = biological target: 3',5'-cyclic-AMP phosphodiesterase 4B (Homo sapiens) (UniProt Q07343); test: qHTS Assay for Inhibitors of PDE-IV (AID 607; active = well fitted activation curve with a large enough effect in the main read-out, with a control signal flat, not every such curve was filed as active; also: % of control where 0% means no effect)
In short: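 The readout is membrane depolarisation from a cAMP-sensing CNG channel, detected with a potential dye at ex 535/em 590. Cells were HEK293-derived (endogenous PDE-IV) at 1000 cells/well, titrated up to 22.9 uM final.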

[7] = biological target: Guanine nucleotide-binding protein G(i) subunit alpha-1 (Homo sapiens) (UniProt P63096); test: qHTS Assay for Inhibitors of RGS12 GoLoco Motif Activity (Green Fluorophore) (AID 879);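 also: 0% = labeled peptide with Gαi1 and full inhibition = labeled peptide alone without protein; negative values mean loss of peptide binding seen as reduced polarization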
In short: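 A drop in FITC polarization marked displacement of the FITC-tagged RGS12 GoLoco peptide (10 nM) from Gαi1 (50 nM). Compounds were incubated 10 min at room temperature in Tris pH 7.5 buffer containing 150 mM NaCl, 0.1 mM GDP and 0.05% NP40; unlabeled peptide titration served as control.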

[8] = biological target: Cytochrome P450 2C9 (Homo sapiens) (UniProt P11712); test: qHTS Assay for Inhibitors and Substrates of Cytochrome P450 2C9 (AID 883); also: potency is read from the fitted curve at half-maximal effect; nearly all actives have a fitted effect of over 60% in size
In short: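 Signal: luciferase luminescence reporting luciferin produced by CYP2C9. Conditions: 10nM enzyme, Luciferin-H 100uM at KM, 25mM KPO4, 37C, 60 min NADPH-driven reaction. Reference: 57uM sulphaphenazole as 100% inhibition.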

[9] = biological target: Cytochrome P450 3A4 (Homo sapiens) (UniProt P08684); test: qHTS Assay for Activators of Cytochrome P450 3A4 (AID 885); also: nearly all actives have a fitted effect of over 65% in size
In short: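 Activators are scored by enhanced luminescence from CYP3A4 conversion of luciferin-PPXE (25uM, equal to KM) to luciferin, after 60 min at RT with an NADPH-regenerating system.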

[10] = qHTS Assay for Identification of Small Molecule Agonists for Thrombopoietin (TPO) Signaling Pathway (AID 917); also: % is scaled to controls: 0 for no effect and ±100 for the full control effect
In short: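 First, Ba/F3 cells with human TPO receptor were held overnight without IL-3. Next, compounds and TPO (26 pM final) were added. After 24 hrs at 37 C, luciferase detection reagent was added and luminescence measured following 10 min at room temperature.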

[11] = biological target: Muscarinic acetylcholine receptor M1 (Rattus norvegicus) (UniProt P08482); test: qHTS Assay for Antagonists of Acetylcholine Muscarinic M1 Receptor: Measurement of IP-One Response (AID 944); also: nearly all actives have a fitted effect of over 75% in size
In short: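 Antagonist mode with rat M1 receptor transfected into CHO cells. Compound is added first for 10 min, carbachol at its EC80 follows for 30 min, and lysis reagents then allow TR-FRET detection of accumulated IP1.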

[12] = biological target: Pyruvate kinase (Leishmania mexicana) (UniProt Q27686); test: qHTS Validation Assay for Inhibitors of Leishmania Mexicana Pyruvate Kinase (AID 945);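 also: 0% = DMSO only neutral control wells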
In short: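 Read-out: luminescence from PKLight stop/detection reagent, data normalized to DMSO. Reaction: 0.2 nM E451W LmPYK, 0.5 mM PEP, 0.1 mM ADP, pH 7.2, 1 h room temperature.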

[13] = biological target: Pyruvate kinase PKM (Homo sapiens) (UniProt P14618); test: qHTS Assay for Activators of Human Muscle Pyruvate Kinase (AID 954; active = well fitted curve in the direction sought with a large enough effect, not every such curve was filed as active;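 also: 0% = uninhibited enzyme and -100% = no enzyme or full thiadiazolimine inhibition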)
In short: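 PKM2, human, >95% pure, 0.1 nM; PEP 0.5 mM (Km), ADP 0.1 mM; 50 mM imidazole pH 7.2, 50 mM KCl, 0.01% Tween 20, 0.05% BSA; 1 h RT; luciferase luminescence readout.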

[14] = biological target: Alpha-galactosidase A (Homo sapiens) (UniProt P06280); test: Counterscreen for Glucocerebrosidase Inhibitors: qHTS Assay for Human alpha-Galactosidase at pH 4.5 (AID 992); also: 0% is about no effect
In short: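 Fluorogenic 4-MU alpha-D-galactoside (80 uM) hydrolysis, 2 nM enzyme, pH 4.5 citrate buffer + 0.005% Tween-20; 20 min RT; NaOH/glycine pH 10 stop; Ex365/Em440. Compounds titrated 0.7 nM–77 uM; Hill-equation AC50.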

[15] = biological target: alpha-glucosidase (Oryza sativa, rice) (UniProt Q653V4); test: Counterscreen for Glucocerebrosidase Inhibitors: qHTS Assay for Rice alpha-Glucosidase at pH 5.0 (AID 997);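 also: 0% = full activity with enzyme and -100% = basal without enzyme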
In short: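 Endpoint fluorogenic assay at pH 5.0: compounds (0.7 nM to 77 uM) titrated against 4 nM rice enzyme and 400 uM 4-MU-alpha-glucoside for 20 min at room temperature; NaOH/glycine stop, read ex 365/em 440 nm, Hill-fitted AC50.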

[16] = Validation of Assay for Modulators of Lamin A Splicing (AID 1459; active = well fitted curve in the direction sought with a large enough effect in the signal ratio; the % refers to the signal ratio;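 also: cells exposed to compound for two days before reading; 0% is about no effect; ratio rise marks activators and ratio drop marks inhibitors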)
In short: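 S3 HeLa cells stably expressing a lamin A-EGFP splicing minigene and DsRed2 were seeded at 600 cells/well in Opti-MEM with 2% FBS, pin-dosed, and incubated 48 hrs at 37 °C, 5% CO2. Laser-scanning cytometry (488 nm) gave GFP/RFP total intensity ratio.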

[17] = qHTS Assay for Lipid Storage Modulators (AID 1519; calls by dose curve; as to activity change, negative = inhibition: % is scaled to controls: 0 for no effect and ±100 for the full control effect); conditions: Drosophila S3 cells, BODIPY lipid droplet/cell ratio, laser cytometry, cells loaded with oleic acid
In short: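 Cells seeded at 5,000 per well were treated with compounds over a concentration series and loaded with oleic acid (400 uM, as added). Lipid droplet fluorescence (488 nm excitation, 500-530 nm channel) was read by laser-scanning cytometry and normalized to 20 uM Triacsin C.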

[18] = biological target: DNA repair nuclease/redox regulator APEX1 (Homo sapiens) (UniProt P27695); test: qHTS Validation Assay for Inhibitors of the Human Apurinic/apyrimidinic Endonuclease 1 (APE1) (AID 1705; also: potency is read from the fitted curve at half-maximal effect)
In short: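 Human APE1 was preincubated with compound for 15 min at room temperature, then 50 nM (final) THF-abasic double-stranded DNA substrate bearing 5'-TAMRA and 3'-BHQ-2 was added. Incision-driven fluorescence rise (ex 525/em 598 nm) was read kinetically.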

[19] = Counterscreen for APE1 Inhibitors: Fluorescent Dye Displacement Validation Assay (AID 1707); also: potency is read from the fitted curve at half-maximal effect
In short: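 Endpoint fluorescence read at 480 nm excitation / 540 nm emission; DNA-binding compounds lower signal by displacing 250 nM Thiazole Orange from 50 nM dsDNA containing a tetrahydrofuran abasic site, Tris-HCl pH7.5 buffer with NaCl and MgCl2.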

[20] = biological target: Endonuclease 4 (Escherichia coli (strain K12)) (UniProt P0A6C1); test: Counterscreen for APE1 Inhibitors: qHTS Validation Assay for Inhibitors of Endonuclease IV (AID 1708); also: potency is read from the fitted curve at half-maximal effect
In short: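 Conditions: 2 nM enzyme, 50 nM TAMRA/BHQ-2 substrate, pH 7.5 Tris buffer with 2 mM MgCl2, RT. Compound preincubation 15 min; readout three fluorescence reads 60 s apart, third-minus-first.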

Sequence of Glucocorticoid receptor (Homo sapiens) (P04150 whole entry, looked up, the tested form may be a part): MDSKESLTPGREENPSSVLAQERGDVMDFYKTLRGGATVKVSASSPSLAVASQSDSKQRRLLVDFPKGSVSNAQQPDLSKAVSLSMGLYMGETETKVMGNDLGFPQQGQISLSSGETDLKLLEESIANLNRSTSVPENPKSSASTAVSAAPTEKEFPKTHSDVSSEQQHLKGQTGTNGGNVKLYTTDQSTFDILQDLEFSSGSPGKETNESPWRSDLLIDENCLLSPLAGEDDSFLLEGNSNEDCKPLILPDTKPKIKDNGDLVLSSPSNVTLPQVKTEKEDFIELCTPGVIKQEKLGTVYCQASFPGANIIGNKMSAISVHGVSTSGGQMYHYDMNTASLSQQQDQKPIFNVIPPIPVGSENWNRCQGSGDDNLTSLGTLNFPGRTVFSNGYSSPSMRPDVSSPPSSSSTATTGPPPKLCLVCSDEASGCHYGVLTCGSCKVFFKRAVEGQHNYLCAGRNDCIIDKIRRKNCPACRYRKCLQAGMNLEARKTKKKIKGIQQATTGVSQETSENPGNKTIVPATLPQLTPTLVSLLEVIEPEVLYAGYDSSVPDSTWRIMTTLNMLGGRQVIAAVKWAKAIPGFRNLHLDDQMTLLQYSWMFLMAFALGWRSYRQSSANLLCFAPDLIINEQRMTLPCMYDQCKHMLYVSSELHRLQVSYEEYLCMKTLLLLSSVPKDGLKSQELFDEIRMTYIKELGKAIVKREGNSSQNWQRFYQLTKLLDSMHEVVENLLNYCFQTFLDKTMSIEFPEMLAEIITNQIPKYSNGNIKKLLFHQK
Sequence of Cytochrome P450 3A4 (Homo sapiens) (P08684 whole entry, looked up): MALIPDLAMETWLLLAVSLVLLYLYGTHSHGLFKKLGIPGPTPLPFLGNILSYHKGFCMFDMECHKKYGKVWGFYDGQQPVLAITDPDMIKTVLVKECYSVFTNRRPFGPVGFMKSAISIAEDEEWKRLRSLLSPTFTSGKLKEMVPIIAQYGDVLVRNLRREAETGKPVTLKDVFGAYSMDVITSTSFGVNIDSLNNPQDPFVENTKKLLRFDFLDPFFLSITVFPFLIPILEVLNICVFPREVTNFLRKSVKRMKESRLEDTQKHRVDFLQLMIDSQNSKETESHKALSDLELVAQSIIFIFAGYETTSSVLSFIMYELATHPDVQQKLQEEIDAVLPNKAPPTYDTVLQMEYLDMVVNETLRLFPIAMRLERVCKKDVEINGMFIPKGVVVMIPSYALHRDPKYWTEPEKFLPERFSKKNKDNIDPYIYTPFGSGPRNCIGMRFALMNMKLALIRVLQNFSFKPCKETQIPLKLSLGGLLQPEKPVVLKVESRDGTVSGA
Sequence of Cytochrome P450 2C9 (Homo sapiens) (P11712 whole entry, looked up): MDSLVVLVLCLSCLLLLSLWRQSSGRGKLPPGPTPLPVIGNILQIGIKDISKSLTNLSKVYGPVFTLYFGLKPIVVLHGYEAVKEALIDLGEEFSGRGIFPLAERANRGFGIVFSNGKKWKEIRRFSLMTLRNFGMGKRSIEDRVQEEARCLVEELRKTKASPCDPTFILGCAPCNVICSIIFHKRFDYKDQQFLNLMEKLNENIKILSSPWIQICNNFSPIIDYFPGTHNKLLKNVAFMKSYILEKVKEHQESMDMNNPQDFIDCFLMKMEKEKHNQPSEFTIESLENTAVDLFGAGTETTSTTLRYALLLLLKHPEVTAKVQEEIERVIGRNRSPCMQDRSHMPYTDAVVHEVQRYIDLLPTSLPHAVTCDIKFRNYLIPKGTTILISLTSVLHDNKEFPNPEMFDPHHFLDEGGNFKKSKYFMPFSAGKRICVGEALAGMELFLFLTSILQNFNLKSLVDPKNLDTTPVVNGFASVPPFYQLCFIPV
Sequence of Pyruvate kinase PKM (Homo sapiens) (P14618 whole entry, looked up): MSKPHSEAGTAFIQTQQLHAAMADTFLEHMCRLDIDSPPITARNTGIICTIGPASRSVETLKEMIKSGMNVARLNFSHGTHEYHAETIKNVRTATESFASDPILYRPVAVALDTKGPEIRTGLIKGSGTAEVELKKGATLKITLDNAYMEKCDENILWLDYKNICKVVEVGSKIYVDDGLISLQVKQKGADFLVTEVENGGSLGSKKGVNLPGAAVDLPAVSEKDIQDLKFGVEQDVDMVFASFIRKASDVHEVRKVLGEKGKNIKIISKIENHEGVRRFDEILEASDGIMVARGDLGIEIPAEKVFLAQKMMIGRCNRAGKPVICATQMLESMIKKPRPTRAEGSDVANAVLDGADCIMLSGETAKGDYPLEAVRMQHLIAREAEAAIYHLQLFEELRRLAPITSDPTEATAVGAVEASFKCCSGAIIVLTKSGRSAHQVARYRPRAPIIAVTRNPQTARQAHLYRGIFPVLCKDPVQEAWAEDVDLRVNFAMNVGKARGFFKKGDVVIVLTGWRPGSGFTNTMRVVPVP
Sequence of Guanine nucleotide-binding protein G(i) subunit alpha-1 (Homo sapiens) (P63096 whole entry, looked up): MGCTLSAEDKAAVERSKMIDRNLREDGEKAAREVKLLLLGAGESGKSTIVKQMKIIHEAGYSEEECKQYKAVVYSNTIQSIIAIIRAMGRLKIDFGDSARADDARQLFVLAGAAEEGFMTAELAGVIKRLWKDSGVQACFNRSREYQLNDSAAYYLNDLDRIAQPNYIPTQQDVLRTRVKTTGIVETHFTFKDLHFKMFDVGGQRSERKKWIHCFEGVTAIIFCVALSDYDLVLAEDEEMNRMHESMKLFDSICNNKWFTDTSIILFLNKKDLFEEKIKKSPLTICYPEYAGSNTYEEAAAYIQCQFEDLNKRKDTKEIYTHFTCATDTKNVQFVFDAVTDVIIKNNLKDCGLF
Sequence of DNA repair nuclease/redox regulator APEX1 (Homo sapiens) (P27695 whole entry, looked up): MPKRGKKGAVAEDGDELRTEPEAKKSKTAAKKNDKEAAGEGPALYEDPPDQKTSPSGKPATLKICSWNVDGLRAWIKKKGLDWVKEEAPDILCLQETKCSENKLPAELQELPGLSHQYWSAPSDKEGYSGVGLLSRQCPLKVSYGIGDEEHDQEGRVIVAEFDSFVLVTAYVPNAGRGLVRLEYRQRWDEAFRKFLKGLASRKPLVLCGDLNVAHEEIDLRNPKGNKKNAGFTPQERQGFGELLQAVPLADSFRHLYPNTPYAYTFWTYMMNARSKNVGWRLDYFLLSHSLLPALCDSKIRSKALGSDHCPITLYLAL
Sequence of 3',5'-cyclic-AMP phosphodiesterase 4B (Homo sapiens) (Q07343 whole entry, looked up): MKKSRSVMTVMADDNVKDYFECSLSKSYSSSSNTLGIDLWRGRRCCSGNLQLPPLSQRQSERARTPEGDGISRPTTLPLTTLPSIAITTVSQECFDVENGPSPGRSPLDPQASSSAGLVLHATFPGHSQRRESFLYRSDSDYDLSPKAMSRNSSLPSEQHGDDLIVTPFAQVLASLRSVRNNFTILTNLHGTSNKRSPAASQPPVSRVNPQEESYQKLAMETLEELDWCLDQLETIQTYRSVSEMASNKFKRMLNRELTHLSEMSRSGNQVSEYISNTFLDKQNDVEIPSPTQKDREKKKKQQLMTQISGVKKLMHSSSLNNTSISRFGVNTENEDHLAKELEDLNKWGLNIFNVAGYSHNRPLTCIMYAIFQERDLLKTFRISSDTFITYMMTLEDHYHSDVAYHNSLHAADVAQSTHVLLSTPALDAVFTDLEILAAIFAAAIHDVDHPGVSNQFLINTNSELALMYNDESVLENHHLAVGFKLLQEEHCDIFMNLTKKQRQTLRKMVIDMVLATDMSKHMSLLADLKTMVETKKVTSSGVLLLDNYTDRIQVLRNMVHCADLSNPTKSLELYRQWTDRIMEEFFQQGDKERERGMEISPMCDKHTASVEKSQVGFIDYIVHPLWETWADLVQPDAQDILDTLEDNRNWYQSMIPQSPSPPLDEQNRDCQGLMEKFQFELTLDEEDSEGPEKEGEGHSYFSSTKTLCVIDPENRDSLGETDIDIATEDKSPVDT
Sequence of Muscarinic acetylcholine receptor M1 (Rattus norvegicus) (P08482 whole entry, looked up): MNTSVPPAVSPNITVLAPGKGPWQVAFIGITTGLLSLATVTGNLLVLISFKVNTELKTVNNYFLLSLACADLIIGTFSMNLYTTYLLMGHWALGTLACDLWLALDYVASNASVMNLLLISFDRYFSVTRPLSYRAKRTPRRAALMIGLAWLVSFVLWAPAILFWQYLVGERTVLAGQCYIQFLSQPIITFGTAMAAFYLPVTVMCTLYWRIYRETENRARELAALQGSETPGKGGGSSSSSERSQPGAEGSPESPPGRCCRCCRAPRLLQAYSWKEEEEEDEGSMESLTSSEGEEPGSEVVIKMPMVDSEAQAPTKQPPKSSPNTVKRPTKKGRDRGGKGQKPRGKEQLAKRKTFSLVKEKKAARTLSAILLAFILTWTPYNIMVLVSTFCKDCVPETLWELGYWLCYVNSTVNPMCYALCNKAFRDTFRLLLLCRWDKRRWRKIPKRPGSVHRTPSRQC
Sequence of Alpha-galactosidase A (Homo sapiens) (P06280 whole entry, looked up): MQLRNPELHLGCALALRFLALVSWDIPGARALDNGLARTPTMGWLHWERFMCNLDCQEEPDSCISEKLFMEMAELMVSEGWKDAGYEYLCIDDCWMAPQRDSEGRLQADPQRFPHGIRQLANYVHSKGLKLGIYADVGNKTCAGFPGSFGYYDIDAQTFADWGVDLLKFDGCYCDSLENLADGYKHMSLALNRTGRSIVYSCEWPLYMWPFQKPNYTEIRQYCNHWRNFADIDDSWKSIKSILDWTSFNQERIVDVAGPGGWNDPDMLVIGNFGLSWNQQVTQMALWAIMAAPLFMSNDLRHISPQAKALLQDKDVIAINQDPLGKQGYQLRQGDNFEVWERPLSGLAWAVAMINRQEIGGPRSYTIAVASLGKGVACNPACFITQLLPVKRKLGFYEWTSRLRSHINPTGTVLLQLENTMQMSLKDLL

## O=C(Nc1cc(C(=O)Nc2ccc(S(=O)(=O)O)cc2S(=O)(=O)O)cc(C(=O)Nc2ccc(S(=O)(=O)O)cc2S(=O)(=O)O)c1)Nc1cc(C(=O)Nc2ccc(S(=O)(=O)O)cc2S(=O)(=O)O)cc(C(=O)Nc2ccc(S(=O)(=O)O)cc2S(=O)(=O)O)c1
[1]
  Potency: 31.6 µM (active)
[2]
  activity change, negative = inhibition: 1.34% (inactive)
[3]
  activity, negative = inhibition: -91.7% (active)
[4]
  Potency: > 46 µM (inactive)
[5]
  Potency: > 46 µM (inactive)
[6]
  Potency: inactive
[7]
  outcome: inactive
[8]
  Potency: 7.94 µM (active)
[9]
  Potency: inactive
[10]
  Potency: inactive
[11]
  Potency: inactive
[12]
  Potency: inactive
[13]
  outcome: inactive
[14]
  outcome: inactive
[15]
  outcome: inactive
[16]
  outcome: inactive
[17]; at 57.5 µM (top of the series)
  activity change, negative = inhibition: 10.5% (inactive)
[17]; measured here: cell count channel max response
  max response: -19.5%
[17]; measured here: lipid channel max response
  max response: -13.3%
[18]
  Potency: 2.51 µM (active)
[19]
  Potency: 4.47 µM (active)
[20]
  Potency: 6.31 µM (active)
